Reference: PubChem BioAssay (EPA / NIEHS)
“And” between values parts separate entries of the source, which are not always exact repeats. Identical values can stand only once. Results filed as inconclusive are left out. The source holds several records for some structures; these can differ, active in one and inactive in another. The source made the active and inactive calls. The calls were made as follows, unless noted: active = hit-call score of the fitted dose curve at least 0.9, where 1 is the maximum; inactive = score below 0.9.

Key:
[1] = biological target: Estrogen receptor (Homo sapiens) (UniProt P03372); assay: CCTE_Deisenroth_AIME_384WELL_LUC_Shift: CCTE's 384-well Estrogen Receptor Transactivation Assay with AIME metabolic competence data shift (ERTA luciferase; difference in metabolism positive and negative), Deisenroth Lab (AID 2284041);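 also: shift is response with S9 minus without S9 so positive means metabolism raised ER signal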
Outline: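 Here, parent compounds undergo 2 h phase I metabolism by PB/BNF-induced rat S9 before 24 h transactivation in VM7Luc4E2 cells; the curve models S9-positive minus S9-negative response over a 10-point series.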

DIO2 (gene 1734) = assay: CCTE_GLTED_hDIO2: CCTE's human Deiodinase 2 (DIO2) Inhibition Assay, Great Lakes Toxicology and Ecology Division (GLTED) Lab (AID 2284050; active = hit-call score of the fitted dose curve at least 0.9, where 1 is the maximum)
Outline: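 Cell-free human DIO2 incubated 3 h with chemical; liberated iodide quantified by Sandell-Kolthoff absorbance. Triplicate plates; loss of signal fitted vs DMSO.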

DIO3 (gene 1735) = assay: CCTE_GLTED_hDIO3: CCTE's human Deiodinase 3 (DIO3) Inhibition Assay, Great Lakes Toxicology and Ecology Division (GLTED) Lab (AID 2284055; active = hit-call score of the fitted dose curve at least 0.9, where 1 is the maximum;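 also: potency is for inhibition seen as loss of released iodide signal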)
Outline: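 Human DIO3 from an adenovirus expression system is incubated 3 h with test chemical. Released iodide is quantified by Sandell-Kolthoff absorbance, in triplicate plates. Loss of signal is fitted relative to DMSO.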

[2] = CCTE_Shafer_MEA_acute_AB: CCTE's Alamar Blue Assay for Cytotoxicity in the Neural Acute Assay, Shafer Lab (AID 2284069; active = hit-call score of the fitted dose curve at least 0.9, where 1 is the maximum;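 also: active compounds lower the viability signal compared with DMSO wells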)
Outline: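 Metabolic activity in chemically exposed rat cortical neurons (MEA cultures, day 13/15 post-plating) measured via CellTiter Blue resazurin reduction, 544/590 nm fluorescence; fitted relative to DMSO, with signal loss indicating reduced viability.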

[3] = CCTE_Shafer_MEA_acute_LDH: CCTE's Lactate Dehydrogenase Assay for Cytotoxicity in the Neural Acute Assay, Shafer Lab (AID 2284086; active = hit-call score of the fitted dose curve at least 0.9, where 1 is the maximum;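 also: active means LDH release rises above DMSO vehicle level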)
Outline: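 Medium from rat cortical neuron MEA cultures sampled right after the 40 min compound-exposure recording; released LDH measured by absorbance at 490 nm. Analyzed as signal gain relative to DMSO.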

[4] = CCTE_Shafer_MEA_dev_burst_rate: CCTE's Neural Network Formation Assay for Burst Rate, Shafer Lab (AID 2284042);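 as to AC50: potency for loss of burst rate below DMSO control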
Outline: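 Cells plated, treated day 0; recorded DIV 5, 7, 9, 12; fed and re-treated DIV 5, 9. Endpoint: bursts per recording time, active-electrode well mean, trapezoidal AUC, fitted in decreasing direction against DMSO baseline.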

[5] = CCTE_Shafer_MEA_dev_bursting_electrodes_number: CCTE's Neural Network Formation Assay for Number of Bursting Electrodes, Shafer Lab (AID 2284043; active = hit-call score of the fitted dose curve at least 0.9, where 1 is the maximum;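 as to AC50: potency is for loss of bursting electrodes relative to DMSO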)
Outline: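 Primary rat cortical neurons were cultured on PEI-coated 48-well MEA plates (16 electrodes/well) and exposed from plating through day 12, with compound renewed at feeds on DIV 5 and 9. Electrodes bursting ≥1 per 2 min were counted on DIV 5, 7, 9, 12; trapezoidal AUC taken.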

[6] = CCTE_Shafer_MEA_dev_per_burst_interspike_interval: CCTE's Neural Network Formation Assay for Burst Interspike Interval, Shafer Lab (AID 2284044);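 also: mean spike spacing inside bursts as AUC over recordings on days 5 7 9 12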;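 as to AC50: potency for a decrease of within-burst interspike interval below DMSO level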
Outline: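 Neurons from rat cortex plated onto PEI-coated MEA wells with laminin […] at 1.5 x 10^5 cells/well, then treated from day 0. Media and compound fully replaced on DIV 5 and 9. Extracellular spontaneous firing recorded four times; interspike interval per burst summarised as AUC.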

[7] = CCTE_Shafer_MEA_dev_burst_duration_mean: CCTE's Neural Network Formation Assay for Mean Burst Duration, Shafer Lab (AID 2284045);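 as to AC50: curve fitted for loss meaning shorter burst duration than DMSO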
Outline: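 Primary rat cortical neurons on PEI-coated 16-electrode MEA wells, exposed from plating through day 12 with compound renewed at DIV 5 and 9; spontaneous activity recorded days 5, 7, 9, 12. Well-mean burst duration collapsed as trapezoidal AUC, fitted for loss versus DMSO.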

[8] = CCTE_Shafer_MEA_dev_inter_network_spike_interval_mean: CCTE's Neural Network Formation Assay for Mean Inter-network Spike Interval, Shafer Lab (AID 2284047);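 as to AC50: potency for a decrease in mean inter-network spike interval below DMSO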
Outline: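 Rat cortical cultures, 1.5 x 10^5 cells/well on 48-well MEA plates; continuous exposure days 0–12, medium and compound refreshed DIV 5, 9. Mean time between consecutive network-spike peaks; AUC across DIV 5/7/9/12; DMSO baseline, negative fitting direction.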

[9] = CCTE_Shafer_MEA_dev_network_spike_number: CCTE's Neural Network Formation Assay for Number of Network Spikes, Shafer Lab (AID 2284048);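 also: synchronized bursts across electrodes counted on days 5 7 9 12 and integrated as AUC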;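 as to AC50: fit as a loss of signal meaning fewer network spikes than DMSO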
Outline: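 Primary rat cortical neurons were seeded at 1.5 x 10^5 cells/well on PEI-coated 16-electrode MEA wells with laminin, exposed from plating day 0, compound renewed at DIV 5 and 9. Network spikes were recorded on days 5, 7, 9, 12 and summarized as trapezoidal AUC versus DMSO.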

[10] = CCTE_Shafer_MEA_dev_spike_duration_mean: CCTE's Neural Network Formation Assay for Mean Spike Duration, Shafer Lab (AID 2284051);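 also: mean network spike duration pooled as area under curve over DIV 5 to 12 recordings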;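 as to AC50: potency for a decrease in mean network spike duration versus DMSO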
Outline: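 Readout is the average length of network spikes, clustered firing across electrodes, summed over DIV 5, 7, 9 and 12 as area under the curve. Neurons from rat cortex developed networks on MEA plates under continuous 12-day exposure.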

[11] = CCTE_Shafer_MEA_dev_network_spike_duration_std: CCTE's Neural Network Formation Assay for Standard Deviation of Network Spike Duration, Shafer Lab (AID 2284052);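 also: area under curve of spike duration SD across recording days 5 to 12; hits are decreases in network spike duration SD versus DMSO vehicle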
Outline: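 Read-out is the trapezoidal area-under-the-curve across recordings made on days 5, 7, 9 and 12, fitted in the negative direction against DMSO baseline. Neurons were primary rat cortical cells treated from day 0, with treatment renewed at each feed.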

[12] = CCTE_Shafer_MEA_dev_per_network_spike_spike_number_mean: CCTE's Neural Network Formation Assay for Mean Number of Spikes in a Network Spike, Shafer Lab (AID 2284053);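 as to AC50: fitted as decrease in spikes per network spike relative to DMSO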
Outline: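 Continuous twelve-day exposure of developing rat cortical networks grown over 16 microelectrodes per well; spontaneous firing is captured at four time points, and the per-network-spike spike number is integrated over development by trapezoidal AUC.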

[13] = CCTE_Shafer_MEA_dev_per_network_spike_spike_percent: CCTE's Neural Network Formation Assay for Percent of Spikes in a Network Spike, Shafer Lab (AID 2284054)
Outline: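 Primary rat cortical neurons on 16-electrode MEA wells (PEI-coated, laminin at plating), exposed from day 0 with renewal at DIV 5 and 9; spikes within 0.05 s of network-spike peaks over total spikes, AUC across days 5, 7, 9, 12.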

[14] = CCTE_Shafer_MEA_dev_LDH: CCTE's Lactate Dehydrogenase Assay for Cytotoxicity in the Neural Network Formation Assay, Shafer Lab (AID 2284068; active = hit-call score of the fitted dose curve at least 0.9, where 1 is the maximum;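 also: exposure for twelve days from plating with re-dosing on DIV 5 and 9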)
Outline: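 Cytotoxicity companion to network-formation recordings: rat cortical neurons received compound over 12 days of development, re-dosed at DIV 5 and 9 feeds. Viability was inferred from LDH enzyme activity relative to DMSO.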

[15] = CCTE_Shafer_MEA_dev_AB: CCTE's Alamar Blue Assay for Cytotoxicity in the Neural Network Formation Assay, Shafer Lab (AID 2284083; active = hit-call score of the fitted dose curve at least 0.9, where 1 is the maximum;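 also: twelve days of exposure from plating with re-dosing on DIV 5 and 9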)
Outline: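 Fluorescent resazurin reduction serves as the viability read-out, with DMSO as negative control and baseline. Cells were primary rat cortical neurons grown on MEA plates and dosed from day 0 to day 12, treatment renewed on DIV 5 and 9.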

[16] = CCTE_Shafer_MEA_dev_mutual_information_norm: CCTE's Neural Network Formation Assay for Mutual Information Normalization, Shafer Lab (AID 2284091);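 as to AC50: mutual information between electrodes summarised as area under curve across four recording days; potency is for a decrease in mutual information relative to DMSO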
Outline: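 Rat cortical cultures, 48-well MEA, continuous exposure DIV 0–12 with full media/compound change DIV 5 and 9. Readout: inter-electrode mutual information, AxIS adaptive spike detection; AUC across DIV 5/7/9/12 recordings; DMSO baseline, negative fitting direction.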

[17] = UKN5_HCS_SBAD2_cell_viability: Viability Assessment in the University of Konstanz (UKN) Leist Lab Neurite Outgrowth Assay in human iPSC-derived immature Dorsal Root Ganglia Neurons (UKN5) (AID 2284056)
Outline: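 iPSC-derived immature peripheral neurons (SBAD2) seeded on Matrigel with CHIR99021, SU5402 and DAPT, dosed 1 h later for 24 h. Viability from Hoechst H-33342 and calcein-AM live staining, high-content imaging; bidirectional fit versus DMSO.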

[18] = UKN5_HCS_SBAD2_neurite_outgrowth: University of Konstanz (UKN) Leist Lab Neurite Outgrowth Assay in human iPSC-derived immature Dorsal Root Ganglia Neurons (UKN5) (AID 2284070); details: actives raise or lower the signal
Outline: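 SBAD2 iPSC-derived immature peripheral neurons on Matrigel, 100.000 cells/cm2, medium with CHIR99021 (1.5 uM), SU5402 (5 uM), DAPT (5 uM); compound added 1 h post-seeding for 24 h. Calcein-AM neurite area by high-content imaging; Hoechst H-33342 viability; bidirectional fit vs DMSO.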

Measured: AC50

Chain of Estrogen receptor (Homo sapiens) (P03372 whole entry, looked up): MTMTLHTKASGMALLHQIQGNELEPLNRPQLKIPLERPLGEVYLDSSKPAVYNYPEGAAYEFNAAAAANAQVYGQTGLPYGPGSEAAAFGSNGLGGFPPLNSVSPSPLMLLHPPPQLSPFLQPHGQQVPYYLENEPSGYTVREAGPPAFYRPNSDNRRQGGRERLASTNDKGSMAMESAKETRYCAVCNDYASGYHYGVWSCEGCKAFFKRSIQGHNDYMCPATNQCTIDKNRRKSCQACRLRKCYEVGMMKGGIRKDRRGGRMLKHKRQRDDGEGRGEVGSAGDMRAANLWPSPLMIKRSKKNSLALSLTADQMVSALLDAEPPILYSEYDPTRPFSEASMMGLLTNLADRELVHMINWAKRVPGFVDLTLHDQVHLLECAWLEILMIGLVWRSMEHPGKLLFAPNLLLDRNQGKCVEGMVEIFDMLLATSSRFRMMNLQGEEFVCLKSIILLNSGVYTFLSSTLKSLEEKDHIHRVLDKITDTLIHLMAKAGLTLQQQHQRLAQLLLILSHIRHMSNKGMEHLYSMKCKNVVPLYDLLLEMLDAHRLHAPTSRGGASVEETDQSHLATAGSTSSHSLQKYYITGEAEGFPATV

C=CCc1cc(S(=O)(=O)c2ccc(O)c(CC=C)c2)ccc1O
inactive: [1] | [2] | [3]
active: DIO2 (gene 1734) 120000 nM | DIO3 (gene 1735) 62500 nM

O=C1CN(N=Cc2ccc([N+](=O)[O-])o2)C(=O)N1
inactive: [1]

CCc1cccc(CC)c1N
inactive: [1]

c1ccc2c(c1)-c1cccc3c1c-2cc1ccccc13
active: [5] 5070 nM | [10] 4480 nM | [16] 1.35 µM
not listed: DIO2 (gene 1734) | DIO3 (gene 1735) | [2] | [3] | [17] | [18]
inactive: all other assays above

CCN(CC)C(=S)SSC(=S)N(CC)CC
inactive: [1]
active: [4] 124 nM and 50 nM | [5] 108 nM and 46.3 nM | [6] 157 nM and 39.7 nM | [7] 103 nM and 38.3 nM | [8] 225 nM and 91.6 nM | [9] 102 nM and 52.1 nM | [10] 106 nM and 47.6 nM | [11] 100 nM and 40.6 nM | [12] 102 nM and 55.3 nM | [13] 161 nM and 86.3 nM | [14] 120 nM and 58 nM | [15] 146 nM and 58.6 nM | [16] 94.3 nM and 37.8 nM

OCC(CO)(CO)CO
inactive: [1]

CCOC(N)=O
inactive: [1]

COS(C)(=O)=O
inactive: [1]

CCCc1ccccc1
inactive: [1] | [2] | [3]

C[C@@H](Oc1ccc(CNC(=O)c2cccnc2Oc2ccc3c(c2)OCO3)c(F)c1)C(=O)O
inactive: [1]

CCOc1ccc2[nH]cc(C(=O)NCc3ccccc3)c(=O)c2n1
active: [5] 804 nM
not listed: DIO2 (gene 1734) | DIO3 (gene 1735) | [2] | [3] | [14] | [17] | [18]
inactive: all other assays above

CC(=O)c1ccccc1
inactive: [1]

CCc1ccc(O)c(C(C)(C)C)c1
inactive: [1] | [2] | [3]

c1ccc(C(O[C@@H]2CCCN(CCc3ccc4c(c3)OCO4)C2)c2ccccc2)cc1
inactive: [1] | [2] | [3]

NC(=O)NN=Cc1ccc([N+](=O)[O-])o1
inactive: [1]

CCn1nc(C)c2c1C(=O)NCC(c1ccc(O)cc1)=N2
inactive: [1]

CC(C)c1nnc2ccc(-c3ocnc3-c3cc(F)ccc3F)cn12
inactive: [1]

CC(C)CC(C)O (centres undefined)
inactive: [1]

OCc1ccccc1
inactive: [1] | [3]

COc1cc2c(c(OC)c1OC)-c1ccc(OC)c(=O)cc1[C@@H](NC(C)=O)CC2
active: [4] 27.6 nM | [5] 27 nM | [6] 6.47 nM | [7] 6.51 nM | [8] 26.2 nM | [9] 26 nM | [10] 24.8 nM | [11] 3.22 nM | [12] 12.7 nM | [13] 3 nM | [14] 16.7 nM | [15] 23.2 nM | [16] 0.0238 µM
inactive: [1] | [2]

c1ccc2ncccc2c1
inactive: [1]

CCCCOC(=O)c1ccccc1
inactive: [1]

OCCOCCOCCO
inactive: [1]

CC(C)CCCCCCOC(=O)C1CCCCC1C(=O)OCCCCCCC(C)C (centres undefined)
inactive: [1]

CCCCCOC(C)=O
inactive: [1]

CCCCCCCCCCCCCCCCOS(=O)(=O)O
active: DIO2 (gene 1734) 28900 nM | DIO3 (gene 1735) 6120 nM

C[C@]12C=CC(=O)C=C1CC[C@H]1[C@@H]3C[C@@H](O)[C@](O)(C(=O)CO)[C@@]3(C)C[C@H](O)[C@@]12F
active: [13] 570 nM
not listed: [1] | DIO2 (gene 1734) | DIO3 (gene 1735) | [2] | [3] | [7] | [17] | [18]
inactive: all other assays above

NCC(F)(F)C(F)(F)C(F)(F)C(F)(F)F
not listed: [1] | DIO2 (gene 1734) | DIO3 (gene 1735) | [2] | [3] | [14] | [17] | [18]
inactive: all other assays above

CC[C@H](C)C(=O)O[C@H]1C[C@H](O)C=C2C=C[C@H](C)[C@H](CC[C@@H](O)C[C@@H](O)CC(=O)O)[C@H]21
active: [9] 143 nM | [10] 37 nM | [13] 1880 nM | [15] 2430 nM | [16] 1.97 µM
inactive: [4] | [6] | [7] | [8] | [11] | [12] | [2]

Nc1ccn([C@@H]2O[C@H](CO)[C@@H](O)[C@@H]2O)c(=O)n1
inactive: [6] | [8] | [17]
active: [4] 120 nM and 1.09 µM | [5] 195 nM and 215 nM | [6] 254 nM | [7] 248 nM and 1.85 µM | [8] 140 nM | [9] 144 nM and 143 nM | [10] 145 nM and 889 nM | [11] 65.6 nM and 636 nM | [12] 118 nM and 206 nM | [13] 179 nM and 84 nM | [14] 20.4 µM and 2.69 µM | [18] 1200 nM | [15] 18.5 µM and 1.67 µM | [16] 89.3 nM and 97.6 nM

CC(C)C(=O)Nc1ccc([N+](=O)[O-])c(C(F)(F)F)c1
inactive: [3]
